The values that follow come from PubChem BioAssay AID2016 (NMMLSC, 2009).

The structures appear in SMILES notation. Among all 330,000 compounds or so, about 1,700 (0.52%) were called active. The entries come from a sample that favours actives as a whole. Unmarked numbers belong to inactive results.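 The calls were made as follows: active = GFP response versus DMSO above a set limit, roughly screen mean plus 3 SD (cut at about 180% in these data); inconclusive = fewer than 70 cells counted for a yeast strain; inactive = the rest.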

A short description of this assay: modulators of MEP2-GFP levels in yeast, primary screen, S. cerevisiae, multiplex flow cytometry, MLPCN library (AID 2016).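 Also: median GFP fluorescence of the barcode-gated MEP2-GFP cells per well.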 The settings on record: S. cerevisiae MEP2-GFP strain, 3 h, at 10 µM, stronger effect = higher value, 100% = DMSO control level.
With `COc1cc(C(=O)Nc2cc(C(F)(F)F)ccc2N2CCOCC2)ccc1O`, the GFP response vs DMSO was 106%.

For `O=C(NCC(F)(F)F)Nc1nnc(C(F)(F)F)s1`, the GFP response vs DMSO was 90.6%. `Cc1c(-c2ccccc2)cn2c1-c1ccc(C)n1CC2`: the GFP response vs DMSO is 106%. Regarding `COCC(C)OC(=O)c1c(N)n(CCCN2CCOCC2)c2nc3ccccc3nc12` (centres undefined), the GFP response vs DMSO is 210% [may fluoresce violet] (active). In the case of `C=CC[C@@H](Cc1ccc(F)cc1)C(=O)OC[C@H]1CCCN1C(=O)[C@H](CC=C)CC(=O)N(CCO)Cc1ccccc1`, the GFP response vs DMSO is 103%. The same measure for `CCOC(=O)c1c(NC(=O)CSc2nnc(CN3CCOCC3)n2C)sc2c1CCCC2`: 99.8%; for `O=C(Nc1ccc(S(=O)(=O)NCC2CCCO2)cc1)c1ccc(F)cc1` (centres undefined): 101%.

Consider `CCC(=O)c1cc(F)ccc1OCC(=O)Nc1ccc2c(c1)OCCO2`, for which the GFP response vs DMSO was 104%. The same measure for `Cc1cccc(-c2nc(CS(=O)CC(=O)NC(C)CCc3ccccc3)c(C)o2)c1` (centres undefined): 98.7%.

In the case of `Cc1oc(-c2ccccc2F)nc1CS(=O)CC(=O)NCCN1CCCCC1C` (centres undefined), the GFP response vs DMSO was 103%. As to `CC(=O)Nc1ccc(NC(=O)COC(=O)C2CCC(C(C)(C)C)CC2)cc1` (centres undefined), the GFP response vs DMSO was 103%. On to `COc1cccc(-c2nc(CS(=O)(=O)CC(=O)NCCc3ccc(OC)c(OC)c3)c(C)o2)c1`, for which the GFP response vs DMSO is 98.7%. For the compound `O=C(Nc1cccnc1Cl)c1cc(-c2cccc(Cl)c2)on1`, the GFP response vs DMSO was 103%.

For the compound `Cc1noc(C)c1NC(=O)Nc1ccc2c(c1)C(=O)N([C@H](C)CO)C[C@H](C)[C@@H](CN(C)C(=O)Nc1ccc(C(F)(F)F)cc1)O2`, the GFP response vs DMSO is 103%.

For the compound `COc1ccc(C)cc1NC(=O)CN(C)S(=O)(=O)c1ccc2c(c1)n(C)c(=O)c(=O)n2C`, the GFP response vs DMSO was 110%. As to `Nc1c(-c2ccccc2)nnn1Cc1ccccc1`, the GFP response vs DMSO was 96.3%. The same measure for `Cn1c(CCC(=O)OCC(=O)NCc2ccccc2Cl)nc(=O)c2ccccc21`: 99.4%; for `CCOCCOC(=O)C1=C(C)NC(=O)NC1c1ccc2c(c1)OCO2` (centres undefined): 111%. Under `O=c1c(-c2cccc(Cl)c2)c[nH]n1-c1ccccc1` stands 193% [may fluoresce violet] (active). On to `CCOC(=O)N1CCN(C(=O)COc2ccc(Cl)cc2C)CC1`, for which the GFP response vs DMSO is 184% [may fluoresce violet] (active). In the case of `CCN(CCn1cccn1)C(=O)CC1C(=O)NCCN1Cc1cccc(OC)c1OC` (centres undefined), the GFP response vs DMSO was 100%. For the compound `CC(C)(C)c1ccc(C(CC(=O)O)NS(=O)(=O)Cc2ccccc2)cc1` (centres undefined), the GFP response vs DMSO is 98.8%. Take `COc1cc(CN2CCCC(C(=O)c3ccc(SC)cc3)C2)cc(Cl)c1O` (centres undefined): the GFP response vs DMSO was 596% [may fluoresce violet] (active). The same measure for `O=C(OCC(=O)N1CCCCCC1)c1ccc(Cl)nc1`: 105%; for `COc1ccc(CNC(=O)COC(=O)C(CCSC)N2C(=O)c3ccccc3C2=O)cc1` (centres undefined): 106%; for `COc1ccc(CNC(=O)CN(C(=O)c2csnn2)c2cnc3ccccc3c2)cc1`: 102%.

As for `Cc1cc(OCC(=O)Nc2c(C)n(C)n(-c3ccccc3)c2=O)ccc1[N+](=O)[O-]`, the GFP response vs DMSO is 112%. `COc1ccc(Cl)cc1NC(=O)COC(=O)C(CC(C)C)N1C(=O)C2CC=CCC2C1=O` (centres undefined): the GFP response vs DMSO is 90.8%. With `CC(C)(C)OC(=O)c1c(N)n(CCCN2CCCC2=O)c2nc3ccccc3nc12`, the GFP response vs DMSO was 107%.

`C[C@H]1CCC(=O)N([C@H](CSc2ccccc2)Cc2ccccc2)CC1`: the GFP response vs DMSO is 93.7%. Take `COc1cc(Cl)c(C)cc1NC(=O)CSc1nnc(CN2CCCC2)o1`: the GFP response vs DMSO was 105%.

Take `COC(=O)C(C)n1cnc2c(nnn2-c2ccc(F)cc2)c1=O` (centres undefined): the GFP response vs DMSO was 95.3%.

`O=C(Cc1ccccc1)NNS(=O)(=O)c1ccc([N+](=O)[O-])cc1`: the GFP response vs DMSO is 94.8%. As for `CCOc1ncccc1C(=O)OCC(=O)NC1CC1`, the GFP response vs DMSO is 100%. Under `COc1cccc(-n2c(SCC(=O)NC3CCS(=O)(=O)C3)nc3ccccc3c2=O)c1` (centres undefined) stands 109%; under `CCc1ccccc1NC(=O)CSc1nnc([C@@H](NC(=O)OC(C)(C)C)C(C)CC)o1` (some centres undefined), 193% [may fluoresce violet] (active).

Regarding `Cc1ccc(C2(C)NC(=O)N(CC(=O)N3CC(=O)Nc4ccccc43)C2=O)cc1` (centres undefined), the GFP response vs DMSO is 95%. With `COC(=O)Nc1ncc(CN2C(=O)c3ccccc3C2=O)s1`, the GFP response vs DMSO is 109%. With `COc1ccccc1CNC(=O)COn1nnc2ccc(S(=O)(=O)N3CCOCC3)cc21`, the GFP response vs DMSO is 123%. On to `CCOC(=O)Cn1c(=O)oc2cc(S(=O)(=O)N(C)Cc3ccco3)ccc21`, for which the GFP response vs DMSO was 91.7%. For `Cc1ccc(C(=O)Nc2c(C#N)c(C)c(C)n2Cc2ccccc2)cc1`, the GFP response vs DMSO was 364% [may fluoresce violet] (active). For the compound `Cc1cc(=O)oc2c3c(cc(OCC(=O)NCCC(=O)N[C@@H](C)C(=O)O)c12)OC(C)(C)CC3`, the GFP response vs DMSO was 92.9%. As for `CC(=O)Nc1ccc(NC(=O)CC2CCCC2)cc1`, the GFP response vs DMSO was 779% [may fluoresce violet] (active).

Take `CC1CCN(C(=O)/C(=C\c2ccccc2)NC(=O)c2ccccc2)CC1`: the GFP response vs DMSO is 106%. Turning to `O=C(Nc1ccc(Br)c2cccnc12)c1ccc(Cn2cc([N+](=O)[O-])cn2)o1`, the GFP response vs DMSO is 97.1%. For `COc1ccccc1CN1CCCC(N2CCN(c3ccc(F)cc3)CC2)C1` (centres undefined), the GFP response vs DMSO was 485% [may fluoresce violet] (active). Under `Cc1cc(=O)oc2cc(NC(=O)C(C)Oc3ccccc3)ccc12` (centres undefined) stands 99.1%.

On to `COc1cccc(N(C(=O)CNC(=O)c2ccco2)C(C(=O)NC2CCCCC2)c2cccnc2)c1` (centres undefined), for which the GFP response vs DMSO was 104%.

On to `CCOC(=O)C1CCN(C(=O)C2CCN(S(=O)(=O)CC)CC2)CC1`, for which the GFP response vs DMSO is 98.5%. With `O=C(COc1ccc(Cl)cc1)Nc1ccccc1CO`, the GFP response vs DMSO is 98.3%.

Take `Cc1ccc(C23CC4CC(CC(C(=O)NCC(=O)O)(C4)C2)C3)cc1`: the GFP response vs DMSO was 292% [may fluoresce violet] (active). As for `CCc1ccccc1OCC(=O)Nc1ccc2c(c1)OCCO2`, the GFP response vs DMSO was 366% [may fluoresce violet] (active). For `O=C(NNS(=O)(=O)Cc1ccccc1)c1ccc([N+](=O)[O-])cc1`, the GFP response vs DMSO is 796% [may fluoresce violet] (active). `COc1ccc(-c2sc3ccc(OC)cc3c2C#Cc2ccccn2)cc1`: the GFP response vs DMSO is 87.4%.

Turning to `COc1ccc(NS(=O)(=O)c2cc(C(=O)Nc3ccccc3C(=O)O)ccc2C)cc1`, the GFP response vs DMSO is 95.4%.

With `COc1cc(C(=O)Nn2c(O)c(C3=c4ccccc4=NC3=O)sc2=S)ccc1O`, the GFP response vs DMSO was 96.1%. On to `CCOc1ccc(CCNC(=O)C(CC)n2nc(C)n3c(cc4sccc43)c2=O)cc1OCC` (centres undefined), for which the GFP response vs DMSO was 105%. In the case of `O=C(c1cc(S(=O)(=O)N2CCOCC2)ccc1Cl)N1CCOCC1`, the GFP response vs DMSO was 103%.

As to `Oc1ccccc1C1=NN(c2ccccc2)C(c2ccccc2)C1` (centres undefined), the GFP response vs DMSO is 107%. Under `COc1ccc(C(=O)NCCSc2ccccc2C)cc1` stands 99.7%; under `Cc1c(C(=O)Nc2cccc(-c3nnc4n3CCCCC4)c2)oc2ccccc12`, 104%. With `C/C(=N\NC(=O)c1cccnc1)c1ccc(-n2ccnc2)cc1`, the GFP response vs DMSO was 89.5%. With `C/C(=N\NC(=O)c1ccc2ccccc2c1)c1cccnc1`, the GFP response vs DMSO is 91.2%.

Regarding `O=C(Nc1ccc(F)c([N+](=O)[O-])c1)C1CC(=O)N(Cc2ccccc2)C1` (centres undefined), the GFP response vs DMSO was 101%. For the compound `O=C(NCC1CCCO1)/C(=C\c1ccco1)NC(=O)c1ccccc1` (centres undefined), the GFP response vs DMSO is 102%.

For the compound `O=C1/C(=C\Nc2ccccc2)CCN1c1ncccn1`, the GFP response vs DMSO is 127%.

For `COc1ccc(CCNC(=O)CS(=O)(=O)Cc2nc(-c3ccc(C)cc3)oc2C)cc1OC`, the GFP response vs DMSO is 186% (active). `Cc1cccc(C)c1NC(=O)CS(=O)CC(=O)N1CCN(c2ccccc2)CC1` (centres undefined): the GFP response vs DMSO is 102%. Take `CC(=O)O[C@]1(C(C)=O)CC[C@H]2[C@@H]3C=C(C)C4=CC(=O)CC[C@]4(C)[C@H]3CC[C@@]21C`: the GFP response vs DMSO is 180% [may fluoresce violet] (active). For the compound `CC(=O)NC(CC(=O)Nc1ccc(S(=O)(=O)N2CCOCC2)cc1)c1ccccc1` (centres undefined), the GFP response vs DMSO is 95.3%. Take `Cc1ccc2nnn(Cc3cccc(C(C)(C)C)c3O)c2c1`: the GFP response vs DMSO was 92.5%. Under `NC(=O)c1nsc(C(=O)N(CCCN2CCOCC2)C(C(=O)NC2CCCCC2)c2ccc(Cl)cc2)c1N` (centres undefined) stands 238% [may fluoresce violet] (active). As for `NCCCCCC(=O)N/N=C/c1ccc2nccnc2c1`, the GFP response vs DMSO was 673% [may fluoresce violet] (active).

On to `Cc1cc(C)c(C(N)=O)c(Cl)n1`, for which the GFP response vs DMSO is 104%. As to `CC(NCC(=O)Nc1cc(Cl)cc(Cl)c1)c1ccccc1` (centres undefined), the GFP response vs DMSO was 91.3%. On to `N#CCCN1CCN(S(=O)(=O)c2ccc(S(=O)(=O)NC3CCCCC3)cc2)CC1`, for which the GFP response vs DMSO is 107%. In the case of `CCOC(=O)N1CCN(C(=O)COc2ccc(Br)cc2)CC1`, the GFP response vs DMSO is 104%.

As for `Cc1ccc(C(=O)N/C(=C/C=C/c2ccccc2)C(=O)NCc2ccco2)cc1`, the GFP response vs DMSO was 95.7%. Take `CCCN1C(=O)C(NC(C)=O)c2cc(OC)ccc21` (centres undefined): the GFP response vs DMSO was 107%. Under `O=C(NCCCn1ccnc1)C1CCCN(S(=O)(=O)c2cc(Cl)ccc2Cl)C1` (centres undefined) stands 106%; under `COc1ccc(-c2nc(N)sc2C2(O)C(=O)Nc3c(Br)cc(F)cc32)cc1OC` (centres undefined), 103%. Under `C/C(=N/NS(=O)(=O)c1ccccc1)c1ccc(NC(=O)C(F)(F)F)cc1` stands 219% (active). As for `CCOc1ncccc1C(=O)OCc1cn2cc(Cl)ccc2n1`, the GFP response vs DMSO is 561% [may fluoresce violet] (active). Take `CC[n+]1cc(C)ccc1/C=C/c1ccc(N(C)C)cc1`: the GFP response vs DMSO was 180% (active). For `Brc1ccc2c(c1)[C@H]1OCC[C@H]1[C@@H](c1cccs1)N2`, the GFP response vs DMSO was 102%. As to `CCCCN1C(=O)c2ccc(C(=O)Nc3ccc(S(=O)(=O)N(C)C)cc3)cc2C1=O`, the GFP response vs DMSO was 87.8%. On to `CCN(CC)c1ccc([N+](=O)[O-])cc1C(=O)O`, for which the GFP response vs DMSO was 109%.

As for `Cc1cccn2c(=O)c3cc(C(=O)NCC4CCCO4)c(=N)n(Cc4ccc(F)cc4)c3nc12` (centres undefined), the GFP response vs DMSO is 92.2%. With `CCOC(=O)c1sc2nc(C)nc(SCC(N)=O)c2c1C`, the GFP response vs DMSO is 105%.
